Compound activity deposited in PubChem by several laboratories.
CYP2C19 act: increases human CYP2C19 enzyme activity. P33261. 96,000 tested, under 10 active. recombinant CYP2C19, luciferin-H EGE luminescence; active compounds read high; 0 = fully inhibited enzyme, 1 = untreated enzyme. activation factor at 5 µM;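 active = activation factor of at least 2 at 5 µM in the primary screen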
CYP2C9 act: CYP2C9 (human) activation; P11712; recombinant CYP2C9, luciferin-H conversion, luminescence; active compounds read high; factor 1 = untreated enzyme, 0 = blocked; activation factor at 5 µM; 96,000 tested, 1.4% active;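 active = activation factor of 2 or more for CYP2C9 at a 5 µM dose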
D1 allo mod: allosterically modulates the human D1 dopamine receptor. P21728. HEK293 D1, CRE-luciferase, dopamine EC30 potentiation; actives deviate in either direction. B-score at 10 µM. 58,000 tested, 5.9% active. AID 641;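 active = luminescence count or its row- and column-corrected plate score outside the 99.7% band of the plate's sample wells, on either side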
Target sequence (P21728 whole entry, looked up): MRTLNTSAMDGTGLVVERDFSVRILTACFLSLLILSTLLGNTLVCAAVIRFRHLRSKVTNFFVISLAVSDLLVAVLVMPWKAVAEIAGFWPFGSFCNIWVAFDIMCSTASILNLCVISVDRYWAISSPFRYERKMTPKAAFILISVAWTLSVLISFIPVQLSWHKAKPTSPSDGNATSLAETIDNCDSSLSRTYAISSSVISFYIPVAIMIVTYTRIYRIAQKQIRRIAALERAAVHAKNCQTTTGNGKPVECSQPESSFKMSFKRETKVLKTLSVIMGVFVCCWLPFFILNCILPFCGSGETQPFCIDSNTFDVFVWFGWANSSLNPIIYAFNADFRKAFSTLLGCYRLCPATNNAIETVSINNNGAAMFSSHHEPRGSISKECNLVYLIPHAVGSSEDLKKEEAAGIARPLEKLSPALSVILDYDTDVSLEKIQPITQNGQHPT
CYP2C9 inh: inhibitors of human CYP2C9. CYP2C9 Supersomes, luciferin-H conversion, luminescence. 96,000 tested, 20% active. inhibition, % at 5 µM;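 active = blocking of liver enzyme CYP2C9 beyond about 50% at 5 µM, limit read from the data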
DAT uptake mod: modulates human dopamine transporter uptake under cocaine; LLC-PK1 hDAT cells, [14C]-dopamine uptake with cocaine IC80; actives deviate in either direction; B-score at 10 µM; 110,000 tested, 1.3% active; AID 449768;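 active = Z score or B-score, a plate-position-corrected score, falls beyond the plate's 99.7% confidence bounds, in either direction; inactive = both scores lie inside the 99.7% bounds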
CYP2C19 inhib: human CYP2C19 inhibition | P33261 | CYP2C19 Supersomes, luciferin-H EGE luminescence, 30 min | inhibition, % at 5 µM | 96,000 tested, 21% active;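 active = CYP2C19 inhibition above a set limit at 5 µM in the primary screen, cut at about 50% in these data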
Each line names hits and unclear results; the compound was inactive in the other large screens. Sampled rows, rich in hits. Any-hit rate of the full collection: about 28%.

O=C(Nc1nc2nc(-c3ccccc3)cc(-c3ccccc3)n2n1)c1ccco1	D1 allo mod -2.5
CC(C)(C)C(=O)COC(=O)c1cccc(NC(=O)c2ccco2)c1	none
O=C(Nc1cccc(O)c1)c1cc(S(=O)(=O)N2CCCC2)ccc1Cl	CYP2C9 inh 82
CC(C)CC(C(=O)N1CCc2ccccc2C1)N1C(=O)c2ccccc2C1=O (stereo not given)	none (no result: D1 allo mod)
CNc1c([N+](=O)[O-])cnn1-c1ccc(Cl)cc1	none (no result: D1 allo mod)
O=C(OC1C[C@@H]2CC3C[C@H](C1)N2CC3=O)c1c[nH]c2ccccc12 (stereo not given in full)	none (no result: CYP2C19 act, CYP2C9 act, D1 allo mod, CYP2C9 inh, CYP2C19 inhib)
Cc1cccc(NC(=O)c2ccc(-n3ccnc3)nc2)c1	CYP2C9 inh 98, CYP2C19 inhib 100 (no result: D1 allo mod)
CCCN(CCC)C(C(=O)Nc1cccc(OC)c1)c1ccccc1 (stereo not given)	CYP2C9 inh 89, CYP2C19 inhib 88 (no result: D1 allo mod)
CC(C)Oc1ccc(C(=O)NCc2cccs2)cc1	CYP2C19 inhib 70 (no result: D1 allo mod)
O=C(CN1CCN(c2ccc(F)cc2)CC1)N1N=CCC1c1ccccc1 (stereo not given)	CYP2C19 inhib 63 (no result: D1 allo mod)
O=[N+]([O-])c1ccc(N2CCCCC2)cc1N1CCOCC1	none (no result: D1 allo mod, DAT uptake mod)
NC(=O)NC1NC(=O)NC1=O (stereo not given)	none (no result: CYP2C19 act, CYP2C9 act, D1 allo mod, CYP2C9 inh, CYP2C19 inhib)
Cc1cc(CN2CCOCC2)c(O)c(C2(C)CCCCC2)c1	none
Cc1cccc(NC(=O)C2CC(=O)n3cnnc3S2)c1 (stereo not given)	none (no result: D1 allo mod)
CSc1cccc(NC(=O)c2ccc(Cl)nc2)c1	none (no result: D1 allo mod)
O=C(NCc1cccs1)c1ccccc1	none (no result: D1 allo mod)
COC(=O)CCC(=O)N1CCc2cc(S(=O)(=O)N3CCN(c4ccccc4Cl)CC3)ccc21	CYP2C9 inh 59
O=C(NC(=S)Nc1ccccc1Cl)c1csnn1	none (no result: D1 allo mod)
CC1=CC(C)(C)N(S(=O)(=O)c2ccc(F)cc2)c2ccc(C)cc21	none (no result: D1 allo mod)
CCc1ccc(S(=O)(=O)NCc2cn3ccccc3n2)s1	CYP2C19 inhib 86
Cc1c(C#N)c2ccccc2n1CCOc1ccccc1F	CYP2C9 inh 51
CN1C(C(=O)NCCc2cccs2)CC2Cn3c(nc4cc(Cl)c(Cl)cc43)C21 (stereo not given)	none (no result: CYP2C19 act, CYP2C9 act, D1 allo mod, CYP2C9 inh, CYP2C19 inhib)
CC(=O)Nc1ccc(S(=O)(=O)NNC(=O)COc2ccc(C(C)(C)C)cc2)cc1	none (no result: D1 allo mod)
CCOc1ccc(C(O)c2nccn2Cc2ccccc2)cc1 (stereo not given)	CYP2C19 inhib 80
CC(C)NC(=O)COC(=O)c1ccc(NS(=O)(=O)c2ccc3c(c2)OCCO3)cc1	CYP2C9 inh 97, CYP2C19 inhib 76 (no result: D1 allo mod)
CCCOc1ccccc1C1C(C(=O)OC)=CN(C(C)C)C=C1C(=O)OC	CYP2C9 inh 87.2, CYP2C19 inhib 88.8
COc1ccccc1-c1cc(C(=O)NCc2ccccc2)no1	CYP2C9 act 2.8
CC(C)CCNC(=O)CN(Cc1cccs1)C(=O)CCC(=O)Nc1nccs1	none (no result: D1 allo mod)
CC(=O)NCCn1c(SCc2ccc(C)cc2C)nc2ccccc2c1=O	CYP2C9 inh 98, CYP2C19 inhib 98 (no result: D1 allo mod)
CCC(C)NC(=O)CC1Oc2ccc(Cl)cc2NC1=O (stereo not given)	none
CC(Oc1ccc(-c2ccccc2)cc1)C(=O)N1CCOCC1 (stereo not given)	CYP2C9 inh 56, CYP2C19 inhib 55
CCC(=O)N1CCN(c2ccccc2NC(=O)COc2cccc(C)c2)CC1	CYP2C9 inh 58
CCOC(=O)C1CCCN(c2ncnc3c2oc2ccccc23)C1 (stereo not given)	CYP2C19 inhib 69.0
Cc1nnc(SCC(=O)n2c3c(c4ccccc42)CCCC3)s1	none
N#Cc1c(NC(=O)CSCC(=O)O)sc2c1CCCC2	none
N#Cc1c(N2CCN(C(=O)c3ccccc3Cl)CC2)nc(-c2ccccc2)c2c1CCCC2	CYP2C9 inh 64, CYP2C19 inhib 50 (no result: D1 allo mod, DAT uptake mod)
CCCNc1nc(C)cc(-c2cc(C(=O)Nc3ccccc3)on2)n1	none (no result: CYP2C19 act, CYP2C9 act, D1 allo mod, CYP2C9 inh, CYP2C19 inhib)
CCCCCn1c(SCC(=O)OCC)nc2cc(C(=O)NCc3ccco3)ccc2c1=O	none (no result: DAT uptake mod)
COc1ccc(C2=NCC(CSc3nnc(-c4ccc5c(c4)OCO5)o3)S2)cc1 (stereo not given)	none
Cc1c(O)c(CN2CCCC2)cc2c1oc(=O)c1ccccc12	CYP2C19 inhib 57 (no result: D1 allo mod)
CCCCc1c(C)nn(-c2nnc3c4ccccc4n(C)c3n2)c1C	none (no result: D1 allo mod, DAT uptake mod)
CCNc1[nH]c(=O)n(C)c(=O)c1N=O	none (no result: D1 allo mod)
COc1cccc(-n2c(SCC(N)=O)nc3c([nH]c4ccccc43)c2=O)c1	CYP2C9 inh 51.6 (no result: D1 allo mod, DAT uptake mod)
COc1ccccc1NC(=O)CSc1nnc(C)n1CCc1ccccc1	CYP2C9 inh 52.9, DAT uptake mod -7.59
COc1ccc(NC(=S)NCC2CCCO2)c(OC)c1 (stereo not given)	CYP2C19 inhib 56 (no result: D1 allo mod)
COc1ccc(S(=O)(=O)N2CCN(Cc3ccccc3)CC2)cc1	CYP2C19 inhib 89.0
CC(=O)Nc1ccc2c(c1)ncn2C1CCCCC1	none (no result: CYP2C19 act, CYP2C9 act, D1 allo mod, CYP2C9 inh, CYP2C19 inhib)
Cc1ccc(NS(=O)(=O)c2cccc(C(=O)N3CCOCC3)c2)cc1	CYP2C19 inhib 72
Nn1c(-c2cccs2)nc2sc3c(c2c1=O)CCCC3	CYP2C9 inh 99.7, CYP2C19 inhib 81.0
Cc1nnc(NC(=O)CC(CN(C)S(=O)(=O)c2ccccc2)c2ccccc2)s1 (stereo not given)	CYP2C19 inhib 69.6 (no result: D1 allo mod)
COC(=O)Cn1ncn2c(cc3oc(C)cc32)c1=O	none
O=c1[nH]c2ccc(S(=O)(=O)N3CCN(c4ccccc4F)CC3)cc2s1	none
COc1ccc2[nH]c(C)c(C(=O)CN3CCN(C/C=C/c4ccccc4)CC3)c2c1	CYP2C9 inh 54.2 (no result: D1 allo mod)
O=c1[nH]c(CSc2nnc(-c3cccnc3)n2C2CCCCC2)nc2ccccc12	CYP2C19 inhib 61.7 (no result: D1 allo mod, DAT uptake mod)
CCOC(=O)c1cn2nc(-c3ccc(OCC)cc3)cc2nc1C1CCN(C(=O)OC(C)(C)C)CC1	none (no result: D1 allo mod)
Cc1cccc(N2CCN(C(=O)c3cc4c(=O)n(C)c5ccccc5c4n3C)CC2C)c1 (stereo not given)	D1 allo mod -4.82, CYP2C9 inh 94.3, CYP2C19 inhib 99.0
CCOC(=O)C1=C(c2ccccc2)N=C2SCC(=O)N2C1c1ccc(OCC)c(OCC)c1 (stereo not given)	none (no result: D1 allo mod)
CCOC(=O)c1c(NC(=O)CSc2nnc(C)s2)sc2c1CCCCC2	CYP2C9 inh 55.1 (no result: D1 allo mod)
